Measurements taken from the supplement of paper PMC11732987, “Enantioselective OTUD7B fragment discovery through chemoproteomics screening and high-throughput optimisation” (Communications Chemistry, 2025).

Columns and labels:
Assay in all cases: log2 ratio of Biotin-Ahx-Ub-VS probe labelling (fragment/DMSO); higher = less target engagement (more negative = stronger competition), active = hit call of the paper (q ≤ 0.05, log2 ratio ≤ -1)
Conditions in all cases: compound concentration: 200 uM; treatment time: 3 h
[1] = target: T1, USP19 (UniProt O94966)
T1 sequence (whole entry): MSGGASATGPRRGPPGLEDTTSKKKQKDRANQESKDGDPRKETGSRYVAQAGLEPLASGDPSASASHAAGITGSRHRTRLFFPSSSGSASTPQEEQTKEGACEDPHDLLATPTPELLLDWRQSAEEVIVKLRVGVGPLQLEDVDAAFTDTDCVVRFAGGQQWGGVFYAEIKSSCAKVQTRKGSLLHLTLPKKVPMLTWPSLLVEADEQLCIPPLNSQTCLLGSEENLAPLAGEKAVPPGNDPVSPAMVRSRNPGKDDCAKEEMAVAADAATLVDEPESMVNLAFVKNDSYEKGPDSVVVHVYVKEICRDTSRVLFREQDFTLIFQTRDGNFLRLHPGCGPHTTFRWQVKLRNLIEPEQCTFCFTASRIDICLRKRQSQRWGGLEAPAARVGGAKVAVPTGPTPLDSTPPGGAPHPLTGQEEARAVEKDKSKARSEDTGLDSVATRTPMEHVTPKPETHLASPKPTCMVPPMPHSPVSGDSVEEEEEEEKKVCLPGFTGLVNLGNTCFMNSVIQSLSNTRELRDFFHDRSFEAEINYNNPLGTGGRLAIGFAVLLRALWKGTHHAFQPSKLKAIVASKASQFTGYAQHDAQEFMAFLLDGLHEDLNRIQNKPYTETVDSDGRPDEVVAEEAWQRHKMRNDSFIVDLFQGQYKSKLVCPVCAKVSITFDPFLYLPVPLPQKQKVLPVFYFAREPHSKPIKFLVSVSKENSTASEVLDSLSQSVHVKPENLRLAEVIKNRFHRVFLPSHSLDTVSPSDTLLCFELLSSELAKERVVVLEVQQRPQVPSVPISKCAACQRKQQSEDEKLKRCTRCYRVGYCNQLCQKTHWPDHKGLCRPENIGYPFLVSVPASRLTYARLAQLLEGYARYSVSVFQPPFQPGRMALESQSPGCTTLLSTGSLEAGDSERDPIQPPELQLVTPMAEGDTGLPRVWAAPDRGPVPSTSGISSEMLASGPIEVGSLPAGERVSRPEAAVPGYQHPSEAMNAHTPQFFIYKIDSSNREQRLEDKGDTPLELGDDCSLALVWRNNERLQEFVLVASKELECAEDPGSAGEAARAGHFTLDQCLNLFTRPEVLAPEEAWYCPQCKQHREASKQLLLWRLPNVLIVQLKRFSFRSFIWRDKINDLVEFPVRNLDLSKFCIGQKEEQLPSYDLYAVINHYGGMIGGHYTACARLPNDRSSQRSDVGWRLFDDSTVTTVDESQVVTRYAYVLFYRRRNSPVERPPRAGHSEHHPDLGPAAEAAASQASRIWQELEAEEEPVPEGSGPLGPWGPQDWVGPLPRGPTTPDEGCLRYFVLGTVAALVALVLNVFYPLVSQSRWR
How it was run: (§1)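 Using Biotin-Ahx-Ub-VS at 0.5 µM final for 1 h, DUBs were labelled in HEK293T lysate (495 µg per sample) that had first been treated in triplicate with fragment at 200 µM or vehicle for 3 h. NeutrAvidin enrichment, LysC and trypsin digestion and diaPASEF LC-MS/MS followed. Spectronaut label-free quantities were global-median-normalised. Values are average log2 fragment/vehicle ratios by unpaired t-test, using proteins with ≥2 unique peptides.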

[2] = target: T2, USP22 (UniProt Q9UPT9)
T2 sequence (whole entry): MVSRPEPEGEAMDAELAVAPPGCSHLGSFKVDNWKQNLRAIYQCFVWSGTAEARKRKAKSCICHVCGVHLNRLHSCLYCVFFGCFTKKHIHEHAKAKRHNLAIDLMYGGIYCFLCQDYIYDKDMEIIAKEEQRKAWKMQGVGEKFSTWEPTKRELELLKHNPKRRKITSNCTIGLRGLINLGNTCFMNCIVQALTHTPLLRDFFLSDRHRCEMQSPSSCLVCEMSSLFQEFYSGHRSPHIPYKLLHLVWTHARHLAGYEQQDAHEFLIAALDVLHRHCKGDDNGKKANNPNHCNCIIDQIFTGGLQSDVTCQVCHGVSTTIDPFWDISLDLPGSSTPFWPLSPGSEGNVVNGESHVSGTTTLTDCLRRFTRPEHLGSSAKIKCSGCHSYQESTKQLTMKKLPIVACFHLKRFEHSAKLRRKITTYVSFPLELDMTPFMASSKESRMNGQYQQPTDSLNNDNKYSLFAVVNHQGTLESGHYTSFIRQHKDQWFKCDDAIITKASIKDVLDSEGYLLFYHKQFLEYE
How it was run: as §1

[3] = target: USP24 (UniProt Q9UPU5)
Chain of USP24 (Q9UPU5 whole entry): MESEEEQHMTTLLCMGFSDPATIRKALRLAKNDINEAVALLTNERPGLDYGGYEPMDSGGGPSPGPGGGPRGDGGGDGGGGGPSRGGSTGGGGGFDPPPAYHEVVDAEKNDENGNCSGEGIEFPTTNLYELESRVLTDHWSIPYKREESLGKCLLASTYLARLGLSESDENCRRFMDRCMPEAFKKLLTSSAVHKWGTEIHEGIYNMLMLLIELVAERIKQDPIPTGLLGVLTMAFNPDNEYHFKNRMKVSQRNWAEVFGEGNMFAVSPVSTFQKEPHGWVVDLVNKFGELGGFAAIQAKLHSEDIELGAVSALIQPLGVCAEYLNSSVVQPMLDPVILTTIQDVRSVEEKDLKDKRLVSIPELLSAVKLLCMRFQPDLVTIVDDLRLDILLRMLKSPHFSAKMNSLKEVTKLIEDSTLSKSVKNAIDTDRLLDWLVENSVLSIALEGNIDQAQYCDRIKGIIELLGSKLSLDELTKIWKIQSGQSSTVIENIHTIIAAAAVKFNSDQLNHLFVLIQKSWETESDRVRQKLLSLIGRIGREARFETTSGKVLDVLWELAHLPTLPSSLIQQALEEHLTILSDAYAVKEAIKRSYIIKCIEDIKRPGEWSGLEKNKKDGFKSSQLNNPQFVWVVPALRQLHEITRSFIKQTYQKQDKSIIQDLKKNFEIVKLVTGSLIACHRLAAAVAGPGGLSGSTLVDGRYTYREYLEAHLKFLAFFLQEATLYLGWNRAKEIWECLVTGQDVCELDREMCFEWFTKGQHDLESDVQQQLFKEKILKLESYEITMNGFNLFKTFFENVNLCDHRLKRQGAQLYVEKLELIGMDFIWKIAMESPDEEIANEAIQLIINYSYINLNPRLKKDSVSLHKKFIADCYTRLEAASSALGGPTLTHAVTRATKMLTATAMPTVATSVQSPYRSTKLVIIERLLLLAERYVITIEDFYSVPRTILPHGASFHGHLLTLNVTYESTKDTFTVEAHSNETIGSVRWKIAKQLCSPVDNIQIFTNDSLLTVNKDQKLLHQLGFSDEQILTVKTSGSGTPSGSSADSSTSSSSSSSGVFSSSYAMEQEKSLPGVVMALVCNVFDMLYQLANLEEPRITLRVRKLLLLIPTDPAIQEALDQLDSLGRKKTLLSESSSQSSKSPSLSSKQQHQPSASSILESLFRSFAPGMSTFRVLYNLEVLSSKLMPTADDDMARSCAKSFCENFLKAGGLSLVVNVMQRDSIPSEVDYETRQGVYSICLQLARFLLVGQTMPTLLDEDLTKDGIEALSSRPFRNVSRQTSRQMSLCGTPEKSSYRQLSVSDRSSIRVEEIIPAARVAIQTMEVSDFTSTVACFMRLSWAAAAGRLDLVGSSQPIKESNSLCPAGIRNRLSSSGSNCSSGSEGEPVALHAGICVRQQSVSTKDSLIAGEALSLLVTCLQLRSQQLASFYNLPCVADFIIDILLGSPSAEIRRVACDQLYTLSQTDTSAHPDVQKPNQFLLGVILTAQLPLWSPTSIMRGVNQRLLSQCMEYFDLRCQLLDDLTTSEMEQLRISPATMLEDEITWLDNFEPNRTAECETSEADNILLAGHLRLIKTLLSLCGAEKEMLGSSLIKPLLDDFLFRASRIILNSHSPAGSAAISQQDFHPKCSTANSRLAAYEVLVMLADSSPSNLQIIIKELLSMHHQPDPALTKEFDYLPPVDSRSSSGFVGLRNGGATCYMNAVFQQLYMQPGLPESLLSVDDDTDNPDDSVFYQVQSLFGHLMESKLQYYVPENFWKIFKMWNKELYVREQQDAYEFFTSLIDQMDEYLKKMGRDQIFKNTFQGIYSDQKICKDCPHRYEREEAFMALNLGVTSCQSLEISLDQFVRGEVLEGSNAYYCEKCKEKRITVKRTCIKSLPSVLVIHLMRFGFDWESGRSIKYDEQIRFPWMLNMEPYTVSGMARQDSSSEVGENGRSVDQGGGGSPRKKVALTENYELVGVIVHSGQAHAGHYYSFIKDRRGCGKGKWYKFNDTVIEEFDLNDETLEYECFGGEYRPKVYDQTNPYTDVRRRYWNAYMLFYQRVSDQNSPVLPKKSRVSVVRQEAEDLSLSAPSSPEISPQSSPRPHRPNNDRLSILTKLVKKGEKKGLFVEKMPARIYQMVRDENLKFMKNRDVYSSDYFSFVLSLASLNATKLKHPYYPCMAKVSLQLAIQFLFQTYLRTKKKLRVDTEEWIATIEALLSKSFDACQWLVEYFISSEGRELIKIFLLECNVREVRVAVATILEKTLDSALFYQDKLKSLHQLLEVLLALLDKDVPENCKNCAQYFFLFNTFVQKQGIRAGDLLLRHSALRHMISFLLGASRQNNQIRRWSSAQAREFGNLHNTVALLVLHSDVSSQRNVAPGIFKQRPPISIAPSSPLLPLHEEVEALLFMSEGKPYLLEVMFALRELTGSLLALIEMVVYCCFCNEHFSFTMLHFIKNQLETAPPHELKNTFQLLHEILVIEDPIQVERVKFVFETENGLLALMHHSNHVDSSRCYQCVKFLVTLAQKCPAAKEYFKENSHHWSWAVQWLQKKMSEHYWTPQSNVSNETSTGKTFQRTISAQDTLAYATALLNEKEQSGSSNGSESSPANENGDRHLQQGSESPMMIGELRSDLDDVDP
How it was run: as §1

[4] = target: T3, USP25 (UniProt Q9UHP3)
T3 sequence (whole entry): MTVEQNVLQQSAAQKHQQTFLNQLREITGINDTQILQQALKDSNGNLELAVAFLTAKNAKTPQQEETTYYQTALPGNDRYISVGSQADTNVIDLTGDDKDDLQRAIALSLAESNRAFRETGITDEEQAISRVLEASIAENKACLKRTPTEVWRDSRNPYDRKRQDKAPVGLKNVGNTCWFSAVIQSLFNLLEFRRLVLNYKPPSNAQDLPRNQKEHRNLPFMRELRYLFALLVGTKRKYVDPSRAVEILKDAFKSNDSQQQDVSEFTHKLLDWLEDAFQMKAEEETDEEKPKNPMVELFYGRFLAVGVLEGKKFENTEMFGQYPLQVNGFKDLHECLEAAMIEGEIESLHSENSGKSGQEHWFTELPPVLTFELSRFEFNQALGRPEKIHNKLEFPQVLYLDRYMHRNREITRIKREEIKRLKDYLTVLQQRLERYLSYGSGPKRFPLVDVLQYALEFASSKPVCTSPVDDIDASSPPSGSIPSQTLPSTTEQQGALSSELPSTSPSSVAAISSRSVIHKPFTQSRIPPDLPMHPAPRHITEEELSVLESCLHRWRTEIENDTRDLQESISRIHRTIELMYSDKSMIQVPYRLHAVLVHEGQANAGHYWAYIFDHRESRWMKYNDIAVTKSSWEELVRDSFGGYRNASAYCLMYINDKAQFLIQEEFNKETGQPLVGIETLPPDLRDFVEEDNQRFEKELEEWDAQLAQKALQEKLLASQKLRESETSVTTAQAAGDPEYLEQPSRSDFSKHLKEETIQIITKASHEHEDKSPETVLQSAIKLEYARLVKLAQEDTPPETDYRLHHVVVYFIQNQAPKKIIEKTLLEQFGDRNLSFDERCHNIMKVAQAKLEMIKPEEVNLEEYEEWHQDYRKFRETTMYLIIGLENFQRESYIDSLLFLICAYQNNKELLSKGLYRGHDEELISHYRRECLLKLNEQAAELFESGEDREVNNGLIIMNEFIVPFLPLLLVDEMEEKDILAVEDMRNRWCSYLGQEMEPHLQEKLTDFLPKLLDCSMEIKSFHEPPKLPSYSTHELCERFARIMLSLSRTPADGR
How it was run: as §1

[5] = target: T4, USP28 (UniProt Q96RU2)
T4 sequence (whole entry): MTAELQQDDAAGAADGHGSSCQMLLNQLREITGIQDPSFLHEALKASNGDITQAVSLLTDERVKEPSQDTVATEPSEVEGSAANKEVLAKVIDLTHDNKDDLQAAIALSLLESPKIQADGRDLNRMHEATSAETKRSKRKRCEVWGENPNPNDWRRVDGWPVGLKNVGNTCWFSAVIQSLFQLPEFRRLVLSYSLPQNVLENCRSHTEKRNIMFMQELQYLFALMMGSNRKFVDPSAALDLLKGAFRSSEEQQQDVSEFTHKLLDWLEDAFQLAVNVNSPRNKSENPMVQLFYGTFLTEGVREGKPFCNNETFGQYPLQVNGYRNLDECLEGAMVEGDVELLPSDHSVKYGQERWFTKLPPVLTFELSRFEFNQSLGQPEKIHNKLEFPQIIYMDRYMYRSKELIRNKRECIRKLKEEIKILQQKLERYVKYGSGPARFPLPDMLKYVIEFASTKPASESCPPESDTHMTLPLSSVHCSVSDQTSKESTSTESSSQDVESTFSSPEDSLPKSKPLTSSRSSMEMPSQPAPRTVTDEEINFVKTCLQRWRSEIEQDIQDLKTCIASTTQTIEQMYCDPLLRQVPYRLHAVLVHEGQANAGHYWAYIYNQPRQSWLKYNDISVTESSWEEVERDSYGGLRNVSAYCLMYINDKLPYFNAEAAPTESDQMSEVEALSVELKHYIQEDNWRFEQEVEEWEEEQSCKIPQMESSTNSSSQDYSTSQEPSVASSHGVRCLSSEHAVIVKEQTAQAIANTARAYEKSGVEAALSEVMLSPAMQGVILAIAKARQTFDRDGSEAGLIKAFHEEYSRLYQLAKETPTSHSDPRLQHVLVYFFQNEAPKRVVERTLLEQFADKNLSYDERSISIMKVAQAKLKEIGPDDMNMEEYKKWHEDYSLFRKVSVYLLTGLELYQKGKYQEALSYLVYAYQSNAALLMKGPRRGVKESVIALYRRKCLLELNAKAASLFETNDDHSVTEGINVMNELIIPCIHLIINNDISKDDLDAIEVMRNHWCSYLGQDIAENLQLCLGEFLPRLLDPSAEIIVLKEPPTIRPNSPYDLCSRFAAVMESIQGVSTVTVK
How it was run: as §1

Measured: log2 ratio of Biotin-Ahx-Ub-VS probe labelling

O=C(CCl)NC1(c2ccc3c(c2)OCCO3)CCCC1
inactive: [1] -0.103 | [2] 0.0133 | [3] -0.451 | [4] -0.337 | [5] -0.402
